Assay results: PubChem BioAssay (NCATS)
Records with an inconclusive call do not appear. Unmarked numbers belong to inactive results. Activity calls are given as the source filed them. Calls follow the shape of the dose curve; as a rule, active = well fitted cell-killing curve with a large enough effect; inconclusive = small, poorly fitted or top-dose-only effect; inactive = flat fitted curve, though single readings scatter.

Assay: qHTS of pediatric cancer cell lines to identify multiple opportunities for drug repurposing: Primary screen for DAOY cells (AID 1347090); also: nearly all actives have a fitted effect of over 55% in size;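 as to activity change, negative = cytotoxic: plate controls were DMSO for no effect and bortezomib for full effect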
Settings: DAOY medulloblastoma viability, CellTiter-Glo luminescence, 48 h; series mostly up to 46 µM; activity change, negative = cytotoxic: at the top concentration
Description: Drug repurposing or repositioning has been offered as a strategy for drug development in oncology programs. This approach has special potential for childhood cancers and other rare or orphan diseases, where the expected return on new drug development has been a disincentive to pharmaceuticals.
In this project we exploit the poly-pharmacology of drugs to discover new indications via phenotypic screening of a panel of 19 well-characterized cell lines derived from solid tumors seen in children and adolescents. The goal is to identify approved drugs with previously unrecognized anticancer properties that has the potential to reveal new mechanisms and biological processes involved in carcinogenesis or drug resistance. We employed a titration-based paradigm (quantitative high-throughput screening or qHTS), where all compounds were tested at multiple concentrations for their effect on cell viability. Concentration-response curves (CRCs) were derived directly from the primary screen, and both potency and efficacy values were used to identify compounds with robust bioactivity profiles. We screened the NIH Chemical Genomics Center (NCGC) Pharmaceutical Collection (NPC) and Mechanism Interrogation Plate (MIPE) small molecule collections of approved and investigational compounds against these cell lines; and measured metabolically active cells after 48 hours of compound treatment as a proxy for cell viability.
Assay Submitter: Nathalia J. Martinez, National Center for Advancing Translational Sciences, National Institutes of Health, Rockville, MD, USA; email: natalia.martinez@nih.gov
[1] Shen, M et al. Quantitative high-throughput phenotypic screening of pediatric cancer cell lines identifies multiple opportunities for drug repurposing. Oncotarget 2017 Dec 19;9(4):4758-4772. PMID 29435139.
The cells were obtained from University of North Carolina (UNC), Pediatric Preclinical Testing Program (PPT), and Coriell Institute (CI).
qHTS cell viability assay:
Cells were assayed in growth media at a density of 500-1,000 cells/well. Five microliters of cells were dispensed into 1,536-well, white, solid-bottom, TC-treated plates (Greiner Bio One) using a multidrop dispenser and incubated at 37 degrees C, 5% CO2, under a humidified atmosphere for 5 hours. Twenty-three nanoliters of compounds and controls (neutral control DMSO or positive control bortezomib at final concentration of 2.3 µM) were subsequently transferred by Kalypsys pintool. For primary screens, the MIPE collection was tested at 11-point dilutions (final concentrations range from 0.78 nM to 46 µM) and the NPC collection at 8-point dilutions (final concentrations range from 0.59 nM to 46 µM). Compounds tested in follow-up screens were assayed at 11-point dilutions. Cells were incubated for 48 hours, followed by addition of 3 uL of CellTiter-Glo (Promega). After a 15 min incubation at room temperature, samples were analyzed for luminescence intensity using a ViewLux High-throughput CCD imager equipped with clear filters.
Potency is read from the fitted curve at half-maximal effect.

Row | SMILES | Potency | activity change, negative = cytotoxic
1 | O=C1c2ccccc2C(=O)C1C(=O)C(c1ccccc1)c1ccccc1 | 26.6 µM (active) | –
2 | CCN[C@H](C)Cc1cccc(C(F)(F)F)c1 | – | -2.61% [at 92.7 µM]
3 | COP(=S)(OC)Oc1cc(Cl)c(Cl)cc1Cl | – | 4.14%
4 | COc1cc(CC(C)N)cc(OC)c1OC (stereo not given) | – | -10% [at 92.7 µM]
5 | CC(=O)OCC1=C(C(=O)O)N2C(=O)[C@@H](N)[C@H]2SC1 | – | 6.79% [at 16.1 µM]
6 | CC(Cc1ccccc1)NCCn1cnc2c1c(=O)n(C)c(=O)n2C (stereo not given) | – | -14.4% [at 92.7 µM]
7 | C[C@]12CC[C@@H]3c4ccc(OC(=O)N(CCCl)CCCl)cc4CC[C@H]3[C@@H]1CC[C@@H]2O | – | -11.6%
8 | c1ccc(N2CCNCC2)cc1 | – | -6.25%
9 | O=c1[nH]c2ccccc2n1C1CCNCC1 | – | -3.63%
10 | COC(=O)C(Cl)C(=O)OC | – | 3.83%
11 | NC1=NC(=O)C(c2ccccc2)O1 (stereo not given) | – | 6.25%
12 | c1ccc2c(c1)sc1ccccc12 | – | 5.39%
13 | CN1CCC(O)(c2ccc(F)cc2)C(C(=O)c2ccc(F)cc2)C1 (stereo not given) | – | 8.51%
14 | CCCCCCC(=O)CCCCCC/C=C/C[C@@H](O)[C@H](O)[C@@](N)(CO)C(=O)O | – | -2.95% [at 16.1 µM]
15 | COP(=S)(OC)Oc1ccc(S(=O)(=O)N(C)C)cc1 | – | -9.5%
16 | CC(=O)NC1CCSC1=O (stereo not given) | – | 13.1%
17 | CC(C)NC(C)C | – | 3.55%
18 | Cc1ncsc1CCCl | – | 3.49%
19 | COC1CC(=C(c2cccs2)c2cccs2)C[N+](C)(C)C1 (stereo not given) | – | -1.65%
20 | COc1c2c(cc3c1OCO3)CCN(C)C2 | – | -20.7%

Row | SMILES | Potency | activity change, negative = cytotoxic
21 | CCC(CC)(CNC(=O)CCCO)c1cccc(OC)c1 | – | 4.33%
22 | [N-]=[N+]=CC(=O)OC[C@H](N)C(=O)O | – | -9.96%
23 | Nc1ccccc1 | – | 5.19%
24 | CC[N+]1(CC)CCC(OC(=O)C(O)(c2ccccc2)c2ccccc2)C1 (stereo not given) | – | -6.42%
25 | CCCCC/C=C\C/C=C\C/C=C\C/C=C\CCCC(=O)NCC(=O)O | – | 3.85%
26 | NC(=O)CS(=O)C(c1ccccc1)c1ccccc1 (stereo not given) | – | 9.82%
27 | CC(NC(C)(C)C)C(=O)c1cccc(Cl)c1 (stereo not given) | inactive | –
28 | COc1ccc2c(c1OC)C(=O)O[C@H]2[C@@H]1c2cc3c(cc2CCN1C)OCO3 | – | 13.2%
29 | c1ccc(CN2CCNCC2)cc1 | – | 3.85% [at 155 µM]
30 | CC(C)(C)NCC(O)c1ccccc1Cl (stereo not given) | – | -6.64%
31 | CCC(C)(C)c1ccc(O)cc1 | – | 8.06%
32 | CN(C)CCc1c[nH]c2cccc(OP(=O)(O)O)c12 | – | -16.6% [at 92.7 µM]
33 | CCN(CCO)CCn1c(Cc2ccccc2)nc2c1c(=O)n(C)c(=O)n2C | – | 5.85%
34 | O=C1OC(c2ccc(O)c(S(=O)(=O)O)c2)(c2ccc(O)c(S(=O)(=O)O)c2)c2c(Br)c(Br)c(Br)c(Br)c21 | – | 6.14%
35 | O=C(O)CCCc1ccc(N(CCCl)CCCl)cc1 | – | -26.9%
36 | O=c1[nH]oc2c1CCNC2 | – | -1.08%
37 | COc1cccc(C(=O)CCN[C@@H](C)[C@H](O)c2ccccc2)c1 | 26.6 µM (active) | –
38 | CCCN(CCC)C(=O)Cc1c(-c2ccc(Cl)cc2)nc2ccc(Cl)cn12 | – | -27.9%
39 | CC(C)c1cccc(C(C)C)c1O | inactive | –
40 | CC(C)(N)Cc1ccccc1Cl | – | 5.78%
